Assay [1] is described as follows: qHTS profiling for inhibitors of Plasmodium falciparum proliferation (AID 504749).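 For activity, negative = inhibition: 0% = DMSO vehicle and full inhibition = artemisinin control.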 Note: nearly all actives have a fitted effect of over 60% in size. Conditions: P. falciparum in erythrocytes, SYBR Green DNA, 72 h. Put shortly:
(§1)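 SYBR Green fluorescence (ex 485 nm, em 535 nm) reports parasite DNA after 72 h compound exposure of infected red cells at 0.3% parasitemia, 2.5% hematocrit; signal normalized to 0.29 uM artemisinin and vehicle wells.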
On the technique in general: Quantitative high-throughput screening tests each substance at several concentrations.

The subject of the next assay is 3D7. Described as above. Conditions: P. falciparum in erythrocytes, SYBR Green DNA, 72 h; series mostly up to 28.7 µM. In short, it runs like this: as §1
The test system of a further assay is 7G8. The assay is described as above. Conditions: P. falciparum in erythrocytes, SYBR Green DNA, 72 h; series mostly up to 28.7 µM. Put shortly:
as §1

The subject of the next assay is AA1029. The description is as above. Conditions: P. falciparum in erythrocytes, SYBR Green DNA, 72 h; series mostly up to 28.7 µM. Put shortly: as §1
The subject of a further assay is AS120. Described as above. The note with it: P. falciparum in erythrocytes, SYBR Green DNA, 72 h; series mostly up to 28.7 µM. Put shortly:
as §1

The subject of another assay is ATS189. The assay is described as above. The note with it: P. falciparum in erythrocytes, SYBR Green DNA, 72 h; series mostly up to 28.7 µM. In short, it runs like this:
as §1

Another assay relates to ATS95. The assay is described as above. Conditions: P. falciparum in erythrocytes, SYBR Green DNA, 72 h; series mostly up to 28.7 µM. Put shortly:
as §1

A further assay deals with C2A. The assay is described as above. The note with it: P. falciparum in erythrocytes, SYBR Green DNA, 72 h; series mostly up to 28.7 µM. In short, it runs like this: as §1
The next assay has as its system CP185. The assay is described as above. The note with it: P. falciparum in erythrocytes, SYBR Green DNA, 72 h; series mostly up to 28.7 µM. Put shortly: as §1
A further assay deals with CP191. Described as above. Conditions: P. falciparum in erythrocytes, SYBR Green DNA, 72 h; series mostly up to 28.7 µM. Put shortly:
as §1

A further assay concerns CP192. The description is as above. The note with it: P. falciparum in erythrocytes, SYBR Green DNA, 72 h; series mostly up to 28.7 µM. Put shortly: as §1
Setting [2] is: at 28.7 µM (top of the series), parasite line A.
Setting [3] is: at 28.7 µM (top of the series), parasite line B.
Setting [4] is: at 12.8 µM (top of the series), parasite line A.
Setting [5] is: at 12.8 µM (top of the series), parasite line B.

Inconclusive results are not listed. A number with no mark means an inactive call. Calls of active or inactive are those of the source. Calls come from the whole dose curve; as a rule, active = well fitted inhibition curve with a large enough effect; inconclusive = small, poorly fitted or top-dose-only effect; inactive = flat fitted curve, though single readings scatter.

This passage reports Potency and activity, negative = inhibition results from PubChem BioAssay (NCATS).
Potency is the fitted concentration of half-maximal effect.

On to `NC(=S)N=Nc1ccc(NN=C(N)N)cc1`, for which the Potency was 10 µM (active) in assay [1] (parasite line A); 10 µM (active) in assay [1] (parasite line B); 12.6 µM (active) in the assay on 3D7; 10 µM (active) in the assay on 7G8; 12.6 µM (active) with AA1029; 12.6 µM (active) in the assay with AS120. In addition, the Potency in the assay on ATS189 was 10 µM (active); with ATS95 it was 10 µM (active); in the assay with C2A, 5.62 µM (active); with CP185, 11.2 µM (active); in the assay on CP191, 4.47 µM (active); in the assay on CP192 it was 8.49 µM (active).

In the case of `Cc1nc(NS(=O)(=O)c2ccc(N)cc2)nc(C)c1Br`, the activity, negative = inhibition in [1] (setting [2]) was 7.52%; in [1] (setting [3]) it was -0.222%. In addition, the Potency entry with 3D7, in the assay with 7G8, with AA1029, with AS120, in the assay with ATS189 and with ATS95 was “inactive” in each case. Also, the Potency entry with C2A, in the assay with CP185, with CP191 and in the assay on CP192 was “inactive” each time.

As for `O=C(/C=C/c1cccc(F)c1)NC1CC1`, the activity, negative = inhibition in [1] (setting [2]) is -17.7%; in assay [1] (setting [3]) it was -9.61%. The Potency entry in the assay with 3D7, in the assay with 7G8, in the assay on AA1029, in the assay with AS120, in the assay on ATS189 and in the assay with ATS95 was “inactive” throughout. In addition, the Potency entry in the assay with C2A, in the assay on CP185, in the assay on CP191 and with CP192 was “inactive” each time.

Turning to `CCCCC[C@H](O)/C=C/[C@H]1[C@H](O)CC(=O)[C@@H]1C/C=C\CCCC(=O)O`, the activity, negative = inhibition was 7.21% in assay [1] (setting [2]) and 0.0897% in [1] (setting [3]). Also, the Potency result with 3D7, with 7G8, in the assay on AA1029, in the assay with AS120, in the assay on ATS189 and with ATS95 was “inactive” throughout. For the same compound, the Potency entry with C2A, in the assay with CP185, in the assay on CP191 and with CP192 was “inactive” throughout.

As to `O=C(O)CCC(=O)c1ccc(-c2ccccc2)cc1`, the activity, negative = inhibition in assay [1] (setting [4]) was -3.71%; in [1] (setting [5]), 12.2%. The Potency result in the assay with 3D7, in the assay on 7G8, with AA1029, in the assay on AS120, with ATS189 and in the assay on ATS95 was “inactive” each time. Also, the Potency result in the assay on C2A, in the assay on CP185, in the assay on CP191 and with CP192 was “inactive” each time.

As to `Cc1c(Cl)cccc1Nc1ncccc1C(=O)O`, the results for the activity, negative = inhibition in [1] (setting [2]) and in [1] (setting [3]) were 15.4% and 7.39%, respectively. For the same compound, the Potency entry in the assay on 3D7, in the assay on 7G8, in the assay with AA1029, with AS120, in the assay on ATS189 and in the assay on ATS95 was “inactive” each time. Moreover, the Potency entry in the assay on C2A, in the assay on CP185, in the assay on CP191 and in the assay with CP192 was “inactive” each time.

For `CCc1ncnc2cc(OC)c(OC)cc12`, the activity, negative = inhibition in [1] (setting [2]) was -5.32%; in [1] (setting [3]) it was 10.1%. Further, the Potency entry with 3D7, with 7G8, with AA1029, in the assay with AS120, with ATS189 and in the assay with ATS95 was “inactive” each time. Besides, the Potency result with C2A, in the assay on CP185, with CP191 and with CP192 was “inactive” in each case.

With `CCCCC`, the activity, negative = inhibition in assay [1] (setting [2]) is 7.05%; in assay [1] (setting [3]), 20.9%. In addition, the Potency entry in the assay on 3D7, with 7G8, in the assay on AA1029, in the assay with AS120, with ATS189 and in the assay on ATS95 was “inactive” throughout. Also, the Potency result with C2A, in the assay with CP185, with CP191 and in the assay with CP192 was “inactive” throughout.

Take `COc1cc(S(C)=O)ccc1-c1nc2ncccc2[nH]1` (stereo not drawn): the activity, negative = inhibition in assay [1] (setting [2]) is 6.38%; in assay [1] (setting [3]), -9.68%. In addition, the Potency entry in the assay with 3D7, in the assay on 7G8, with AA1029, in the assay with AS120, with ATS189 and with ATS95 was “inactive” throughout. Besides, the Potency entry with C2A, in the assay on CP185, in the assay on CP191 and in the assay with CP192 was “inactive” in each case.

Take `C=CCN1CCCC1CNC(=O)c1cc(S(N)(=O)=O)cc(OC)c1OC` (stereo not drawn): the activity, negative = inhibition in assay [1] (setting [2]) is -0.688%; in assay [1] (setting [3]), 8.33%. Moreover, the Potency entry in the assay on 3D7, with 7G8, in the assay with AA1029, with AS120, with ATS189 and with ATS95 was “inactive” throughout. For the same compound, the Potency result in the assay on C2A, in the assay with CP185, in the assay on CP191 and in the assay with CP192 was “inactive” throughout.

In the case of `CC(=O)Oc1cc(C(F)(F)F)ccc1C(=O)O`, the activity, negative = inhibition in assay [1] (setting [4]) was 7.13%; in assay [1] (setting [5]), 12.5%. In addition, the Potency result with 3D7, with 7G8, in the assay with AA1029, in the assay on AS120, in the assay with ATS189 and with ATS95 was “inactive” each time. For the same compound, the Potency entry with C2A, in the assay with CP185, in the assay on CP191 and with CP192 was “inactive” in each case.

Consider `O=C(O)Cc1cc(I)c(Oc2ccc(O)c(I)c2)c(I)c1`, for which the values for the activity, negative = inhibition in assay [1] (setting [4]) and in [1] (setting [5]) were 1.81% and 6.07%, respectively. The Potency entry in the assay on 3D7, in the assay with 7G8, with AA1029, with AS120, in the assay on ATS189 and with ATS95 was “inactive” throughout. For the same compound, the Potency entry with C2A, with CP185, in the assay with CP191 and in the assay with CP192 was “inactive” in each case.

Turning to `CCOc1ccc(S(=O)(=O)O)c2cccnc12`, the results for the activity, negative = inhibition in [1] (setting [2]) and in [1] (setting [3]) were 8.12% and 6.17%, respectively. The Potency result in the assay with 3D7, in the assay with 7G8, with AA1029, with AS120, in the assay with ATS189 and in the assay on ATS95 was “inactive” each time. Moreover, the Potency entry in the assay on C2A, with CP185, in the assay with CP191 and in the assay on CP192 was “inactive” in each case.

On to `Cc1ncc(C[n+]2csc(CCOP(=O)(O)O)c2C)c(N)n1`, for which the activity, negative = inhibition was -5.57% in [1] (setting [2]) and 6.98% in assay [1] (setting [3]). For the same compound, the Potency entry in the assay on 3D7, in the assay on 7G8, with AA1029, in the assay with AS120, in the assay on ATS189 and in the assay with ATS95 was “inactive” each time. Further, the Potency entry with C2A, in the assay with CP185, with CP191 and in the assay with CP192 was “inactive” each time.
